This is a sample that favours compounds with a hit; in the whole collection about 7% have one here.
AHR activator – AHR activators, primary screen, cell-based, luminescence, luciferase reporter, human; Aryl hydrocarbon receptor (Homo sapiens), P35869; AHR-responsive luciferase reporter cells; activation, % at 5 µM; hit rate 2.5% among 320,000; AID 2796, 2010; in the data active means activation above about 47%
proKLK7 act – proKLK7 zymogen activators, primary screen, biochemical, fluorescence intensity. purified proKLK7, EDANS-DABCYL substrate fluorescence; 100% is mature enzyme control, 0% vehicle. hit rate 0.9% among 370,000. Kallikrein-7 (Homo sapiens), P49862. activation, % at 7 µM;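 active means activation above the mean of all tested compounds plus 3 SD, computed per campaign excluding outliers beyond control limits, cut at about 13% in these data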
Target sequence (P49862 whole entry, looked up): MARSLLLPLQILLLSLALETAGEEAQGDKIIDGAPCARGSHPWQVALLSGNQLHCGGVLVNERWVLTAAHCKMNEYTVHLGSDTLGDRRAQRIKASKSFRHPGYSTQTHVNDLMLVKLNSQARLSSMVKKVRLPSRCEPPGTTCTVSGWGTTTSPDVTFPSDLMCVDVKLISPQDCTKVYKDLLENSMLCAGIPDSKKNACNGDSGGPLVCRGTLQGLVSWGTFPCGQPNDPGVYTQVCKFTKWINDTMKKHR
ADAM10 inh – human ADAM10 inhibitors, primary screen, biochemical, QFRET, HTS | hit rate 0.62% among 370,000 | recombinant ADAM10, EDANS/DABCYL FRET peptide cleavage, 3 h | inhibition, % at 7 µM | Disintegrin and metalloproteinase domain-containing protein 10 (Homo sapiens), O14672;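 active means inhibition above a per-campaign cutoff equal to the mean of compounds falling between control-based bounds plus 3 SD, cut at about 20% in these data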
rCAG RNA binder – binders of r(CAG) RNA repeats, primary screen, biochemical, fluorescence. r(CAG) RNA repeat, TO-PRO-1 dye displacement fluorescence. hit rate 1.3% among 370,000. AID 651821, 2012. inhibition, % at 3 µM;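 active means inhibition above the plate cutoff, the mean of all test compounds on that plate plus 3 SD, cut at about 35% in these data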;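 further: higher means more dye released from RNA so lower well fluorescence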
NR3A LBD binder – binders of NR3A ligand-binding domain, primary screen, biophysical, differential scanning fluorimetry, uHTS; hit rate 2.5% among 340,000; NR3A LBD differential scanning fluorimetry, Tm shift; 0% = protein alone, 100% = glycine-bound protein; AID 1259313, 2017; Tm shift relative to glycine control, % at 25 µM; Glutamate receptor ionotropic, NMDA 3A (GRIN3A) ligand-binding domain;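 active means melting temperature shift of at least 10% of the positive control shift, at one fixed dose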
ADAM17 inh – ADAM17 inhibitors, primary screen, biochemical, QFRET | Disintegrin and metalloproteinase domain-containing protein 17 (Homo sapiens), P78536 | recombinant ADAM17, EDANS/DABCYL FRET peptide cleavage | inhibition, % at 6.95 µM | hit rate 0.83% among 370,000;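 active means inhibition above the mean of compounds lying between control limits plus 3 SD, set per campaign, cut at about 8.5% in these data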
Hits are given with their value; – = inactive; · = not tested or not shown.

SMILES | AHR activator | proKLK7 act | ADAM10 inh | rCAG RNA binder | NR3A LBD binder | ADAM17 inh
Fc1cccc(Cl)c1/C=C/c1cnc2ccccc2n1 | 66 | – | – | – | – | –
CCCOc1ccc(Oc2nc(-c3ccncc3)nc3ccccc23)cc1 | – | – | – | – | – | –
COc1cccc(/C=N/Nc2nc3ccccc3[nH]2)c1OC | – | – | – | – | – | –
CC(=O)Nc1ccc(-c2cc(-c3ccccc3)nc(-c3ccccc3)n2)cc1 | – | – | – | – | 36 | –
CCOc1ccc(NC(=O)c2cccc3ccccc23)cc1 | – | – | – | – | 41.9 | –
CCN1CCn2c3c(c4cccc(C)c42)CCCC31 (configuration not stated) | 61 | – | – | – | – | –
O=S1(=O)c2ccc(Br)cc2OC[C@@H](Cc2ccccc2)N1Cc1cn(CCC2OCCO2)nn1 | · | – | – | – | · | –
S=C(N/N=C/c1ccc(Cl)c(Cl)c1)Nc1ccccc1Cl | – | – | – | – | 38 | –
O=C(O)Cc1sc(Nc2cccc3ccccc23)nc1-c1ccc(Cl)cc1 | 56 | – | – | – | – | –
O=C(O)c1cccc(NC(=O)C23CC4CC(C2)CC(n2cnc(Cl)n2)(C4)C3)c1 | – | – | – | – | – | –
Cc1ccc2[nH]c(=O)c(C(c3nnnn3CC3CCCO3)N3CCCc4ccccc43)cc2c1 (configuration not stated) | – | – | – | – | 19 | –
O=C(COc1ccc(/C=N/NC(=O)c2cccnc2)cc1)Nc1ccccc1 | – | – | – | – | 13 | –
Fc1ccc(Nc2ncnc3sc4c(c23)CCC4)cc1F | 49 | – | – | – | – | –
O=C(NN1CC(C(=O)OCc2ccc(Cl)cc2Cl)CC1=O)c1ccccc1 (configuration not stated) | · | – | – | – | – | –
Cc1cc(C(=O)Nc2ccccc2N2CCOCC2)ccc1[N+](=O)[O-] | 72.1 | – | – | – | – | –
O=C(/C=C/c1ccccc1Br)c1ccc2c(c1)OCO2 | – | – | – | – | – | –
COc1ccc(/C=C/C(=O)NC(=S)Nc2ccccc2C(=O)NC2CCCCC2)cc1 | – | – | – | – | 28 | –
O=[N+]([O-])c1ccc(Sc2nc3ccccc3[nH]2)c(Cl)c1 | · | – | – | – | · | –
CN(C)C(=O)c1cccc(-c2cccc3nccn23)c1 | · | – | – | – | · | –
CCN1CCN(Cc2c(O)ccc3c(=O)c(-c4ccc(OC)c(OC)c4)c(C)oc23)CC1 | – | – | – | – | – | –
Cc1ccc(OC(C)C(=O)Nc2ccc(S(=O)(=O)Nc3cc(C)on3)cc2)cc1 (configuration not stated) | – | – | – | – | 16 | –
COc1cccc(-c2nc(CS(=O)(=O)CC(=O)N3CCCCC3)c(C)o2)c1 | – | – | – | – | – | –
O=C(O)c1cc2c(cc1NC(=O)c1ccccc1C(F)(F)F)OCCCO2 | – | – | – | – | – | –
O=C(NNC(=S)Nc1ccc(F)cc1)c1ccccc1OC(F)F | 92 | – | – | – | – | –
CCOc1ccccc1NC(=O)CN(c1ccc(OC)cc1)S(=O)(=O)c1c(C)[nH]c(=O)[nH]c1=O | – | – | – | – | – | –
SMILES | AHR activator | proKLK7 act | ADAM10 inh | rCAG RNA binder | NR3A LBD binder | ADAM17 inh
COC(=O)c1oc2ccc(Br)cc2c1NC(=O)CN1CCN(C)CC1 | – | – | – | – | – | –
COC(=O)[C@]12C[C@H](CC(=O)NCc3ccc(C)o3)C(=O)N(Cc3ccc4c(c3)OCO4)C1=C[C@H](C(C)(C)C)O[C@@H]2C | · | – | – | – | · | –
CC(NC(=O)Nc1ccc2c(c1)OCO2)C1CCCO1 (configuration not stated) | 65.6 | – | – | – | – | –
Cc1cc(C)cc(N(CC(=O)NCc2ccco2)C(=O)CCC(=O)Nc2ccccn2)c1 | · | – | – | – | 17 | –
CC(NC(=O)c1ccc(F)cc1)c1ccccc1 (configuration not stated) | – | – | – | – | – | –
CCCCC(=O)OCC(=O)Nc1ccc(OC(F)F)cc1 | – | – | – | – | 13 | –
Cc1cc(C)n(C(N)=NC(=O)c2ccccc2)n1 | · | – | – | – | · | –
Cc1ccc(N2CCN(S(=O)(=O)c3nnc(NC(=O)c4ccccc4)s3)CC2)cc1 | – | – | – | – | 10 | –
COc1ccc(NS(=O)(=O)c2ccc(C)cc2)c([N+](=O)[O-])c1 | – | – | – | – | – | –
CCOC(=O)CSc1nc(-c2ccccc2)nc2c1oc1ccccc12 | 48 | – | – | – | – | –
COCCNC(=S)N(CCc1c(C)[nH]c2ccccc12)Cc1ccco1 | – | – | – | – | – | –
Cc1ccc2oc(=O)c(/C=C(\O)C(C)(C)C)nc2c1 | – | – | – | – | – | –
C#CCOCCOCCOCCNc1nc(N2CCN(C(=O)CCCCCCCCCCNC(=O)[C@H](CCCCN)n3cc(C[C@@H](C)CC)nn3)CC2)nc(N2CCN(C(=O)CCCCCCCCCCNC(=O)[C@H](CCCCN)n3cc(C[C@@H](C)CC)nn3)CC2)n1 | – | · | · | · | 18.5 | ·
CC/C(C)=N/Nc1nc2c(c(=O)[nH]c(=O)n2C)n1CCc1ccccc1 | – | – | – | – | – | –
Cc1cccc2sc(NC(=O)CNS(=O)(=O)c3ccc(Br)s3)nc12 | – | – | – | – | 11 | –
COc1ccc(C)cc1NC(=O)Nc1cnccn1 | 57 | – | – | – | – | –
C=C(C)C(COc1c2occc2cc2ccc(=O)oc12)OC(C)(C)C(O)COc1c2occc2cc2ccc(=O)oc12 (configuration not stated) | 78 | – | – | – | – | –
O=C(c1ccc(=O)[nH]n1)N1CCN(S(=O)(=O)c2ccc(C(F)(F)F)cc2)CC1 | – | – | – | – | – | –
COC(=O)[C@]12C[C@H](CC(=O)N3CCSCC3)C(=O)N(Cc3ccco3)C1=C[C@H](C(C)C)O[C@@H]2C1CC1 | · | – | – | – | · | –
COC(=O)[C@]12C[C@H](CC(=O)N3CCN(C(=O)C4CC4)CC3)C(=O)N(Cc3ccco3)C1=C[C@H](C1CCCC1)O[C@@H]2C | · | – | – | – | · | –
Cc1ccc(NC(=O)CSc2ccc3nnc(-c4cccnc4)n3n2)cc1 | 63 | – | – | – | – | –
Cc1ccc(N=C2NC(=O)/C(=C/c3cccn3C)S2)cc1 | – | – | – | – | – | –
CC(=O)c1cccc(NC(=S)NCCc2ccc(Cl)cc2)c1 | – | – | – | – | 15 | –
NC(=O)c1cc([N+](=O)[O-])ccc1Nc1ccccc1 | – | – | – | – | – | –
CNC(=O)C1CCN(S(=O)(=O)c2c(C)noc2/C=C/c2ccc(C)cc2)CC1 | – | – | – | – | 79 | –
CN1C(=O)c2ccc(NC(=O)c3cccc4ccccc34)cc2C1=O | – | – | – | – | 17.5 | –
C=CC(=O)NC1CCCCN(C)C1=O (configuration not stated) | · | – | – | – | · | –

Assay outcomes (PubChem)
